From PubChem
A selection: hits, their analogues and other compounds. The true share with any hit is near 12%.
JMJD2A Tudor: JMJD2A Tudor domain (human) inhibition; O75164; AlphaScreen JMJD2A-Tudor / H3K4me3 peptide binding; Potency, µM (titrated, usually from 114 µM), inactives show at the highest dose activity change, negative = inhibition, hits mostly inhibitors; actives 4.4% (n = 390,000); further: potency means the concentration at half of the fitted maximal effect; on the % scale 0 is the no-effect control and ±100 the full control effect; nearly all actives have a fitted effect of over 50% in size
HP1b chromo inh: HP1-beta chromodomain-methylated histone interaction inhibition | AlphaScreen HP1-beta / biotin-H3K9me3 peptide binding | Potency, µM (doses to about 114 µM), for the others: at the highest dose activity change, negative = inhibition, actives largely listed as inhibitors | actives 0.56% (n = 390,000) | AID 540317; further: potency means the concentration at half of the fitted maximal effect; nearly all actives have a fitted effect of over 70% in size
Target sequence (P83916 whole entry, looked up): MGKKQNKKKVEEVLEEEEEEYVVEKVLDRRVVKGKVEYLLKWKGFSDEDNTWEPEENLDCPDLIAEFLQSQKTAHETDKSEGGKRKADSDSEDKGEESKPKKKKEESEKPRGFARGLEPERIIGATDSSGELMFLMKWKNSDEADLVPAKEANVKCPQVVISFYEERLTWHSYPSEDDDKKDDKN
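AlphaScreen: HP1-beta (50 nM) preformed 30 min with biotin-H3(1-18)K9me3 peptide (50 nM) in PBS pH 7.4, 0.01% Tween-20. Compound added for 30 min at RT, then streptavidin donor/nickel chelate acceptor beads (10 ug/mL) for 30 min.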
PLK1 PBD block: blocks phosphopeptide binding to human PLK1 polo-box domain; Potency, µM, for the others: max response, negative = inhibition, hits mostly inhibitors; actives 2.8% (n = 360,000); Plk1 PBD binding of FITC phosphopeptide, fluorescence polarization; P53350; further: potency means the concentration at half of the fitted maximal effect; series mostly up to about 57 µM; on the % scale 0 is the no-effect control and ±100 the full control effect; nearly all actives have a fitted effect of over 65% in size
BAZ2B inh: inhibitors of human BAZ2B bromodomain. AlphaScreen BAZ2B-H3K14Ac peptide displacement. Q9UIF8. actives 4.4% (n = 360,000). Potency, µM (series often up to 114 µM), for inactives: at the highest dose activity change, negative = inhibition, most hits filed as inhibitors; further: potency means the concentration at half of the fitted maximal effect; on the % scale 0 is the no-effect control and ±100 the full control effect; nearly all actives have a fitted effect of over 60% in size
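Inhibition is scored as reduced AlphaScreen emission. The BAZ2B/b-H3(5-23)K14Ac complex (50 nM each) in PBS pH 7.4, 0.01% Tween-20 meets compound (up to 110 uM) for 30 min at RT before bead addition.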
G9a inh: G9a (human) methyltransferase inhibition; actives 8.8% (n = 350,000); G9a H3K9 monomethylation, AlphaScreen, 2 h; Potency, µM (titrated, usually from 102 µM), without a hit: at the top dose activity, negative = inhibition, usual class: inhibitors; further: potency means the concentration at half of the fitted maximal effect; on the % scale 0 is the no-effect control and ±100 the full control effect; nearly all actives have a fitted effect of over 75% in size
Target sequence (Q96KQ7 913-1193 limits assumed): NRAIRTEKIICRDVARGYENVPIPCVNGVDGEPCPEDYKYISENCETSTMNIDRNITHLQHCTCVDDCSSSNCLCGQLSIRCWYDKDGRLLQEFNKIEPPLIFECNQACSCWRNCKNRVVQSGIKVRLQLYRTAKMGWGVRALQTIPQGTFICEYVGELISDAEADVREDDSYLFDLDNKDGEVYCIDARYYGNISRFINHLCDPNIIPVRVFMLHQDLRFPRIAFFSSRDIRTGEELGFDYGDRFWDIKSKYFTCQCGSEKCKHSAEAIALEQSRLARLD
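G9a (20 nM) was preincubated 15 min with compound, then reacted 2 h at room temperature with 500 nM biotin-H3K9 peptide and 20 µM SAM. Monomethyl-H3K9 detected by AlphaScreen using anti-H3K9me1 antibody.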
PI5P4K alpha inh: inhibitors of human PI5P4K alpha; PI5P4Kalpha enzyme, ADP-Glo luminescence, 60 min; hits give low values; P48426; actives 1.2% (n = 330,000); AID 652105; max response, %; active means max response of -50% or lower; inconclusive means between -30% and -50%; inactive means -30% or higher; further: value at the top dose of about 77 µM; on the % scale 0 is the no-effect control and ±100 the full control effect
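Compounds were pin-transferred onto PI5P4Kalpha and substrate in HEPES pH 7.4 buffer with EGTA, CHAPS and 5% DMSO. ATP (5 microM final) started the reaction, which ran 60 minutes at room temperature before ADP-Glo detection.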
* marks the source's active call; other numbers are inactive results; ? = inconclusive; . = no result shown; [ ] = remark or other dose. Unless noted, the call rests on the fitted dose curve; in most records, active means well fitted curve in the direction sought with a large enough effect; inconclusive means small, poorly fitted or top-dose-only effect, or another doubt; inactive means no such curve, though single readings can be large; an effect the other way counts as inactive or inconclusive.

SMILES	JMJD2A Tudor	HP1b chromo inh	PLK1 PBD block	BAZ2B inh	G9a inh	PI5P4K alpha inh
CC1=C(C#N)C(c2cccnc2)C2=C(CCCC2=O)N1 (centres undefined)	2.1%[11.4 µM]	5.6%	?	-0.4%	-10.7%[59 µM]	-11.7
O=C(/C=C/c1cc2ccccc2o1)c1ccccc1O	20µM*	?	-5.9%	8.91µM*	.	34.3
COc1cc(C(=O)NC(=S)Nc2ccc3c(c2)OCO3)cc(OC)c1OC	-30.2%	-1.9%	-7.1%	-9.1%	.	1.0
COC(=O)c1ccc(N2CCC(C)CC2)c(N)c1	?	?	21.2µM*	-32.7%	8.91µM*	.
O=C(COc1ccc2ccccc2c1)NC1CC(=O)N(c2cccc(F)c2)C1 (centres undefined)	-5.8%	47.8%	.	-4.2%	4.8%[59 µM]	.
COc1ccc(Cc2nn3c(-c4ccccc4Br)nnc3s2)cc1	-29.7%	19.3%	-2.6%	-14.4%	5.8%[12.7 µM]	.
CC(=O)Nc1nc2n(n1)C(c1ccc(F)cc1)C=C(c1ccc(Cl)cc1)N2 (centres undefined)	-6.3%	62.9%	.	?	?	.
Cc1ccnc(NC(=O)Cc2ccc([N+](=O)[O-])cc2)c1	-3.1%	32.8%	-16.8%	50.1µM*	.	0.3
NC(=O)CSc1n[nH]c(-c2ccco2)n1	-1.4%	36.0%	-6.9%	-17.7%	-3.0%	1.0
O=c1c2oc3ccccc3c2[nH]c(=S)n1-c1ccc(F)cc1	6.4%	37.0%	-11.3%	.	50.1µM*	3.6
c1ccc2[nH]c(CCCc3nc4ccccc4[nH]3)nc2c1	-11.9%	54.0%	-8.0%	-5.6%	56.2µM*	2.3
Cc1ccccc1NC(=O)c1nc2nccc(C)n2n1	.	.	.	-2.1%	5.0%	.
O=C(C(=O)N1CCN(C(=O)OCc2ccccc2)CC1)c1cccs1	.	.	3.2%	.	.	7.8
O=C1/C(=C\c2ccco2)SC(=S)N1C1CCS(=O)(=O)C1 (centres undefined)	56.2µM*	?	-22.2%	39.8µM*	.	?
CCN(c1ccccc1)S(=O)(=O)c1ccc(C(=O)Nc2nnc(CSC)o2)cc1	-21.4%	27.9%	-8.7%	?	?	4.6
CCOC(=O)C1=C(C)OC(N)=C(C#N)C1c1cc2c(cc1[N+](=O)[O-])OCO2 (centres undefined)	?	-14.1%	-18.6%	?	50.1µM*	-15.9
COc1ccc(N(C(C)C(=O)NN=C2CCCCCCC2)S(C)(=O)=O)cc1 (centres undefined)	-31.3%	13.3%	26.7µM*	3.9%	3.8%	-3.0
COC(=O)c1cccc(NC(=O)CCN2C(=O)NC(C)(C)C2=O)c1	.	.	9.1%	.	.	0.9
C/C=C(/C)C(=O)Nc1cccc(C2=NOC3(C2)C[C@H](C(N)=O)N(C(=O)Cc2ccc([N+](=O)[O-])cc2)C3)c1 (some centres undefined)	-9.8%	30.8%	0.0%	-4.8%	-3.6%[59 µM]	-7.1
COc1ccc(C(=O)C2CCCN(C(=O)c3ccc(C(C)=O)s3)C2)c(C)c1 (centres undefined)	-35.6%	2.9%	29.9µM*	-5.7%	16.0%[12.7 µM]	1.8
Cc1ccc(-c2nn3c(-c4ccccc4C)nnc3c3ccccc23)cc1	2.4%	37.4%	.	3.6%	-2.8%[59 µM]	.
NC(c1ccccc1)c1csc(Nc2ccc(C(F)(F)F)cn2)n1 (centres undefined)	.	.	-0.8%	.	.	4.8
CC(C)(C)c1ccc(OCC(=O)NNC(=S)NC(=O)c2ccco2)c(Br)c1	?	?	?	-25.4%	28.2µM*	-0.4
COc1ccc(S(=O)(=O)N2CCOCC2)cc1NC(=O)c1sccc1C	6.5%	41.5%	0.9%	6.9%	7.3%[0.501 µM]	1.1
COC(=O)c1nnc(-c2ccccc2)c(-c2ccccc2)n1	-18.7%	4.8%	-9.6%	-1.3%	31.6µM*	.
SMILES	JMJD2A Tudor	HP1b chromo inh	PLK1 PBD block	BAZ2B inh	G9a inh	PI5P4K alpha inh
O=C(CCCN1C(=O)c2ccccc2C1=O)Nc1nncs1	-2.8%	21.1%	-2.0%	-5.1%	0.5%	8.9
CCN(CC#CCC1(O)c2ccccc2-c2ccccc21)CCO	89.1µM*	-3.7%	-2.5%	?	-11.3%[0.0925 µM]	.
C=CCN(CC=C)Cc1cc(=O)oc2cc(C)cc(C)c12	.	.	5.4%	.	.	-0.2
Cc1cccc2sc(NC(=O)CCn3cccc3)nc12	-32.5%	?	-4.7%	.	50.1µM*	1.6
O=C(Nc1cccc(S(=O)(=O)NC2=NCCC2)c1)c1ccc(C(F)(F)F)cc1	-4.8%	42.8%	3.6%	.	.	-5.0
CCOc1ccc(NC(=O)COC(=O)c2c[nH]c3ccccc23)cc1	.	.	-12.7%	.	.	-9.6
CCc1nnc(-n2nc(C)cc2-c2ccccc2)n1N	?	20.8%	-1.0%	2.1%	-4.6%[59 µM]	1.3
COc1ccc(C(=O)CSc2ccc(-c3ccco3)nn2)cc1	-31.9%	21.6%	-16.3%	50.1µM*	22.4µM*	?
CCOC(=O)/C(=C/c1ccc(OC(=O)c2ccccc2)cc1)C(C)=O	8.5%	49.9%	5.32µM*	4.3%	44.7µM*	-2.4
CC(=O)Nc1ccc(NS(=O)(=O)c2cc(-c3n[nH]c(=O)c4ccccc34)ccc2C)cc1	-16.9%	3.1%	-10.9%	79.4µM*	-26.5%	-20.2
COc1ccc(OC)c(NC(=O)CN(C)CC(=O)Nc2ccccc2Br)c1	8.91µM*	-3.3%	-11.5%	44.7µM*	7.94µM*	2.6
COc1ccc(O[C@H]2C=C[C@@H](c3ccccc3)O[C@@H]2COC(=O)CC/C(C)=N/O[C@@H](C)c2cc(-c3c(C)cc(C)cc3C)no2)cc1	.	.	.	-5.0%	-20.5%	.
CCN(CC)CCCN1C(=O)C(O)=C(C(=O)c2cc3cccc(OC)c3o2)C1c1ccncc1 (centres undefined)	-10.3%	.	-7.9%	-8.6%	50.1µM*	.
CCOC1=NC(=C(c2ccccc2)c2ccccc2)OC1=O	25.1µM*	-28.4%	-17.5%	.	.	0.7
O=C(O)Cn1ncc2c1-c1ccoc1CC2	56.2µM*	18.4%	-13.4%	?	11.2µM*	-10.4
Cc1ccc(NC(=S)N(CCCN2CCCC2)Cc2cccn2Cc2ccc(Cl)cc2)cc1Cl	?	-4.8%	-20.9%	?	31.6µM*	15.1
Oc1ccccc1C1CCCCC1c1ccccc1 (centres undefined)	5.8%	72.0%	1.5%	24.0%	85.7%	1.0
CCN(CC)CCOC(=O)c1ccc(NC(=O)c2nn(-c3ccc(C)cc3)c(=O)c3c2c2ccccc2n3C)cc1	?	?	.	.	3.16µM*	.
O=C1c2cccnc2C(Nc2cccc(F)c2)N1Cc1ccco1 (centres undefined)	-5.2%	17.3%	0.8%	-27.7%	25.1µM*	-16.0
Cc1cc(C)cc(C(O)c2ncc(-c3ccc(C(F)(F)F)cc3)[nH]2)c1 (centres undefined)	.	.	-7.2%	.	.	-2.5
